The values below come from the supplement of paper PMC11219838.

In this assay the test system is Meloidogyne hapla J2. Put plainly: proportion of mobile M. hapla J2 relative to DMSO control (fraction of DMSO control); higher = more viable, less nematicidal, active = 0.7 or less. The settings on record: 60 µM; 5 days; temperature: 20 °C. How it is done:
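DODA library (846 commercial 1,3,4- and 1,2,4-oxadiazole compounds plus commercial nematicide controls) screened at a single dose of 60 µM (0.6% DMSO) in 96-well plates, two biological replicates. Read-outs: C. elegans N2 L1 survival/reproduction score at day 6, 20 °C (0: 0-10 worms, 1: 11-20, 2: 21-50, 3: >50, 4: overgrown/starved). C. elegans daf-2 dauer, D. dipsaci and M. hapla J2 mobility at day 5, 20 °C, and P. penetrans mobility at day 5, 20 °C, each relative to DMSO controls. M. hapla egg hatching at day 12, 25 °C, relative to the mean of 8 DMSO wells on the same plate.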
With `CC1CC(C)CN(C(=O)CSc2nnc(-c3ccccc3)o2)C1` (stereo not given), the “proportion of mobile M. hapla J2” value was 1.02 (inactive).
With `Cc1ccc(-c2nnc(SCC(=O)Nc3ccc(Br)c(C)c3C)o2)cc1`, the “proportion of mobile M. hapla J2” value was 1.03 (inactive).
As for `Clc1ccc(CSc2nnc(-c3ccccc3)o2)cc1Cl`, the figure is 1.01 (inactive); as for `Cc1ccc(-c2noc(COc3cc(C)cc(C)c3)n2)cc1`, 1.02 (inactive).
In the case of `CCn1c(C)cc(C(=O)CSc2nnc(-c3ccccc3)o2)c1C`, the “proportion of mobile M. hapla J2” value is 0.962 (inactive).
The value for `Cc1ccc(-c2nnc(SCC(=O)Nc3c(C)cc(C)cc3C)o2)cc1` was 0.979 (inactive); that for `Cc1ccc(-c2nc(-c3cccc(C(F)(F)F)c3)no2)cc1` was 1.04 (inactive); that for `COc1nc2ccc(C)cc2cc1-c1noc(-c2cccnc2)n1` was 0.972 (inactive).
Consider `Cc1cccc(-c2noc(COc3ccc(C)cc3C)n2)c1`, for which the “proportion of mobile M. hapla J2” value was 1.09 (inactive).
As for `Cc1ccccc1OCc1nc(-c2ccc(NC(=O)c3ccc(Br)o3)cc2)no1`, the figure is 0.726 (inactive); as for `COC(=O)c1ccc(Cl)c(NC(=O)CSc2nnc(-c3ccc(Cl)cc3)o2)c1`, 0.77 (inactive); as for `CC1CCN(C(=O)CSc2nnc(-c3cccc(Cl)c3)o2)CC1`, 1.02 (inactive).
Regarding `CCOc1nc(-c2ccc(C)cc2)ccc1-c1noc(-c2ccc(F)cc2)n1`, the “proportion of mobile M. hapla J2” value was 0.829 (inactive).
For `Cc1ccc(-c2noc(-c3ccc(Br)o3)n2)s1`, the “proportion of mobile M. hapla J2” value is 0.965 (inactive).
`COc1ccccc1-c1nnc(SCC(=O)Nc2ccccc2Cl)o1`: the “proportion of mobile M. hapla J2” value is 0.973 (inactive).
As to `COc1ccc(-c2noc(-c3ccccc3Br)n2)cc1`, the “proportion of mobile M. hapla J2” value was 0.765 (inactive).
In the case of `COc1ccc(-c2noc(CSc3nc4cc(C)ccc4[nH]3)n2)cc1`, the “proportion of mobile M. hapla J2” value is 0.861 (inactive).
As for `COc1ccc(Cl)cc1-c1noc(COc2ccc(Cl)cc2)n1`, the figure is 0.964 (inactive).
For the compound `CCCc1ccc(-c2nc(-c3ccc(F)cc3)no2)cc1`, the “proportion of mobile M. hapla J2” value was 1.01 (inactive).
Consider `c1coc(-c2nc(-c3cccs3)no2)c1`, for which the “proportion of mobile M. hapla J2” value is 1.01 (inactive).
As for `CCc1ccc(C(=O)Nc2ccccc2-c2nc(-c3ccncc3)no2)cc1`, the “proportion of mobile M. hapla J2” value is 1 (inactive).
As to `CNC(=O)c1ccccc1-c1nc(-c2ccc(Cl)cc2)no1`, the “proportion of mobile M. hapla J2” value is 0.985 (inactive).
With `O=C(CSc1nnc(-c2ccco2)o1)Nc1cccc(Cl)c1Cl`, the “proportion of mobile M. hapla J2” value was 0.866 (inactive).
With `O=C(CSc1nnc(-c2ccccc2)o1)N1CCc2ccccc21`, the “proportion of mobile M. hapla J2” value was 0.993 (inactive).
The value for `O=C(CSc1nnc(-c2ccc(Cl)cc2)o1)Nc1nccs1` was 0.917 (inactive).
Take `Cc1ccc(OCc2nc(-c3ccc(Br)o3)no2)cc1C`: the “proportion of mobile M. hapla J2” value was 1 (inactive).
Take `COc1ccc(CC(=O)Nc2ccc(-c3noc(COc4cccc(C)c4C)n3)cc2)cc1`: the “proportion of mobile M. hapla J2” value is 0.88 (inactive).
As for `COc1ccccc1-c1nnc(SCC(=O)Nc2ccc(Br)cn2)o1`, the figure is 0.908 (inactive); as for `COc1ccc(-c2noc(-c3cccc(Br)c3)n2)cc1`, 0.987 (inactive).
Turning to `CC(C)c1ccc(OCc2nc(-c3ccccn3)no2)cc1`, the “proportion of mobile M. hapla J2” value was 1.01 (inactive).
As to `CCOc1ccc(-c2nc(-c3ccc(Cl)cc3)no2)cc1`, the “proportion of mobile M. hapla J2” value was 1 (inactive).
The value for `Cc1cccc(OC(C)c2nc(-c3ccncc3)no2)c1` (stereo not given) was 0.988 (inactive); that for `COc1cccc(-c2noc(-c3c(F)cccc3F)n2)c1` was 0.953 (inactive); that for `O=C(Nc1cccc(-c2noc(-c3cccnc3)n2)c1)c1cccs1` was 0.999 (inactive).
For the compound `COc1cccc(-c2nnc(SCC(=O)NC3CCCCC3)o2)c1`, the “proportion of mobile M. hapla J2” value was 0.869 (inactive).
As to `Cc1cnc(NC(=O)CSc2nnc(-c3cccc(Cl)c3)o2)s1`, the “proportion of mobile M. hapla J2” value is 0.97 (inactive).
Take `Cc1cccc(OCc2nc(-c3ccncc3)no2)c1C`: the “proportion of mobile M. hapla J2” value was 0.937 (inactive).
As for `Cc1cccc(-c2noc(-c3ccc(Cl)cc3)n2)c1`, the figure is 1.05 (inactive).
Turning to `COc1cccc(-c2nc(-c3ccc(C)cc3)no2)c1`, the “proportion of mobile M. hapla J2” value was 0.953 (inactive).
The value for `COc1ccc(-c2noc(COc3ccc(Cl)cc3)n2)cc1` was 1.04 (inactive).
